Inconclusive results are not listed. The source made the active and inactive calls. Calls follow the shape of the dose curve; as a rule, active = well fitted curve in the direction sought with a large enough effect; inconclusive = small, poorly fitted or top-dose-only effect, or another doubt; inactive = no such curve, though single readings can be large; an effect the other way counts as inactive or inconclusive.
Assays:
[1] = molecular target: Luciferin 4-monooxygenase (Photinus pyralis) (UniProt P08659); assay: Firefly luciferase counterscreen qHTS: Assay Interference Panel against the NCATS CANVASS Library (AID 1347363); also: series mostly up to about 57 µM
Luciferin 4-monooxygenase (Photinus pyralis), sequence (P08659 whole entry, looked up): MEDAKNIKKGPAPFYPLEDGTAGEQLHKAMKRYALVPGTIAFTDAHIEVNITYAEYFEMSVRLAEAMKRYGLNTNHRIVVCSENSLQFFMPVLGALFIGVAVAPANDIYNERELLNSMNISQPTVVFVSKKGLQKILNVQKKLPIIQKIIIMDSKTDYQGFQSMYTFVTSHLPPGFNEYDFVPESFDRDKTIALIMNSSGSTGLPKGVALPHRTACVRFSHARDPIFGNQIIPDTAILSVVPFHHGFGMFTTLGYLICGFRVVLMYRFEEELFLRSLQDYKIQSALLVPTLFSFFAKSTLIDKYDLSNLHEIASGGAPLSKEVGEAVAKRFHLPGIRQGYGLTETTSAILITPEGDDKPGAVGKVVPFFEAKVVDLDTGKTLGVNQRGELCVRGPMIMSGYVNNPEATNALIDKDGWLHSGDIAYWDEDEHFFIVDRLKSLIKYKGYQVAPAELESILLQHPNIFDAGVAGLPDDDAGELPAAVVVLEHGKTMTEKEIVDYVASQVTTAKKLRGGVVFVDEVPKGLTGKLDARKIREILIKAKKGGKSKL
Excerpt: Natural products and their derivatives continue to be wellsprings of nascent therapeutic potential. However, many laboratories have limited resources for biological evaluation, leaving their previously isolated or synthesized compounds largely or completely untested. To address this issue, the Canvass library of natural products was assembled (https://tripod.nih.gov/canvass), in collaboration with academic and industry researchers, for quantitative high-throughput screening (qHTS) across a diverse set of cell-based and biochemical assays. The pure (>85% purity by liquid chromatography/mass spectrometry [LC/MS]) Canvass library of 346 natural products were submitted by 45 academic laboratories and companies around the world. […] The library was formatted into 1536-well plates and evaluated in 50 qHTS (in an 11-pnt concentration series) bioassays with broad scope of disease-relevant mechanisms. The resulting data set from 50 different assays was then systematically analyzed to identify overall trends and specific natural products with interesting biological activities. […] The assay measures the relative levels of luminescence, to identify compounds that inhibit the activity of luciferase. […]
Luciferase Interference counterscreen protocol 1. […] Luminescence signal was acquired via the ViewLux plate reader (PerkinElmer) using a clear emission filter and a 2 second exposure, 2x binning settings.

[2] = KB-8-5-11 Cancer Cell Toxicity qHTS against the NCATS CANVASS Library (AID 1347364); also: series mostly up to about 46 µM; nearly all actives have a fitted effect of over 75% in size
Outline: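 Natural products were titrated in 11 points onto KB-8-5-11 cells, 500 per well, and cytotoxicity was scored from CellTiter-Glo luminescence after 72 hr culture.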

[3] = SDT Cancer Cell Toxicity qHTS against the NCATS CANVASS Library (AID 1347365);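 also: SDT canine glioma cells 500 per well in 1536 well plates; series mostly up to about 46 µM; nearly all actives have a fitted effect of over 60% in size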
Outline: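 Dispense 500 SDT cells per well; pin-transfer compounds; incubate 72 hr at 37C, 5% CO2, 95% RH; add CellTiterGlo and read luminescence.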

[4] = KB-3-1 Cancer Cell Toxicity qHTS against the NCATS CANVASS Library (AID 1347366); conditions: outcome: dose series up to 46.1 µM; also: nearly all actives have a fitted effect of over 75% in size
Outline: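 KB-3-1 cells (500 cells/well) in DMEM + 10% FBS were treated with compounds for 72 hr at 37C, 5% CO2. Viability was read as CellTiter-Glo luminescence after 10 minutes at room temperature.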

[5] = qHTS for ATAD5 Agonist screened against the NCATS CANVASS Library (AID 1347367);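 also: luciferase reporter driven by ATAD5 which rises upon DNA damage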
Outline: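 HEK293T cells stably carrying an ATAD5-controlled luciferase reporter (2000 cells/well) attached for 5 hr, then received compounds in an 11-point series for 16hr at 37C. Luminescence was read after a 30 min room-temperature reagent step.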

[6] = G06 Cancer Cell Toxicity qHTS against the NCATS CANVASS Library (AID 1347368); also: series mostly up to about 46 µM; nearly all actives have a fitted effect of over 60% in size
Excerpt: Natural products and their derivatives continue to be wellsprings of nascent therapeutic potential. However, many laboratories have limited resources for biological evaluation, leaving their previously isolated or synthesized compounds largely or completely untested. To address this issue, the Canvass library of natural products was assembled (https://tripod.nih.gov/canvass), in collaboration with academic and industry researchers, for quantitative high-throughput screening (qHTS) across a diverse set of cell-based and biochemical assays. […] The library was formatted into 1536-well plates and evaluated in 50 qHTS (in an 11-pnt concentration series) bioassays with broad scope of disease-relevant mechanisms. The resulting data set from 50 different assays was then systematically analyzed to identify overall trends and specific natural products with interesting biological activities. […] This assay uses ATP (luminescence) content to measure the cytotoxiciy of compounds on G06 dog glioma cancer cell line. […]
Cancer Cell Toxicity qHTS protocol: for cell lines G06, J3T, and SDT. […] Luminescence signal was acquired via the ViewLux plate reader (PerkinElmer) using a clear emission filter, 2 sec exposure, and 1x binning settings.

[7] = MCF7 Cancer Cell Toxicity qHTS against the NCATS CANVASS Library (AID 1347369); also: series mostly up to about 46 µM
Outline: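 MCF7, 500 cells/well; cpds 11-pt qHTS; 72 hr, 37C/5% CO2; CellTiterGlo ATP luminescence.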

[8] = qHTS for ATAD5 Antagonist screened against the NCATS CANVASS Library (AID 1347370);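 also: HEK293T cells carrying an ATAD5 luciferase reporter co-treated with 10 µM 5-fluorouridine; series mostly up to about 46 µM; nearly all actives have a fitted effect of over 65% in size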
Outline: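 HEK293T cells with a stably integrated ATAD5-controlled luciferase reporter were exposed to compounds (11-pt) alongside 10 uM 5-fluorouridine as ATAD5 stabilizer for 16hr at 37C. Viability was read by CellTiter-Fluor fluorescence, then ATAD5 by luminescence.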

[9] = J3T Cancer Cell Toxicity qHTS against the NCATS CANVASS Library (AID 1347371);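 also: J3T is a canine glioma cancer cell line seeded at 500 cells per well; series mostly up to about 46 µM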
Outline: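 Viability of the J3T glioma line from dog is scored by ATP luminescence after a 72 hr incubation with natural products.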

[10] = tested on: NAD(P)H diaphorase (Clostridium kluyveri); assay: Diaphorse counterscreen qHTS: Assay Interference Panel against the NCATS CANVASS Library (AID 1347362)
Outline: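 Counterscreen for coupling-enzyme interference: resorufin fluorescence from resazurin/NADH turnover, read after 5 min at room temperature. Compounds were tested over an 11-point series after 15 min dark preincubation with diaphorase in PBS-Tween.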

Measured: outcome

NCCc1c[nH]c2ccc(O)cc12
inactive: [1] | [2] | [3] | [4] | [5] | [6] | [7] | [8] | [9]

NCCc1c[nH]c2ccccc12
inactive: [10] | [1] | [2] | [4] | [5] | [6] | [7] | [8] | [9]

— PubChem BioAssay (NCATS)
